This passage reports inhibition results from ChEMBL document CHEMBL1961873, “Compounds: GSK PKIS; Assays: Nanosyn kinase panel” (2012).

In experiment [1] the target is Protein kinase C gamma type (Homo sapiens) (UniProt P05129). The note with it: at 1 µM.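 Also: each value is an averaged percent inhibition of the enzyme.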
The target in experiment [2] is T1, Protein kinase C iota type (Homo sapiens) (UniProt P41743).
T1 sequence (whole entry): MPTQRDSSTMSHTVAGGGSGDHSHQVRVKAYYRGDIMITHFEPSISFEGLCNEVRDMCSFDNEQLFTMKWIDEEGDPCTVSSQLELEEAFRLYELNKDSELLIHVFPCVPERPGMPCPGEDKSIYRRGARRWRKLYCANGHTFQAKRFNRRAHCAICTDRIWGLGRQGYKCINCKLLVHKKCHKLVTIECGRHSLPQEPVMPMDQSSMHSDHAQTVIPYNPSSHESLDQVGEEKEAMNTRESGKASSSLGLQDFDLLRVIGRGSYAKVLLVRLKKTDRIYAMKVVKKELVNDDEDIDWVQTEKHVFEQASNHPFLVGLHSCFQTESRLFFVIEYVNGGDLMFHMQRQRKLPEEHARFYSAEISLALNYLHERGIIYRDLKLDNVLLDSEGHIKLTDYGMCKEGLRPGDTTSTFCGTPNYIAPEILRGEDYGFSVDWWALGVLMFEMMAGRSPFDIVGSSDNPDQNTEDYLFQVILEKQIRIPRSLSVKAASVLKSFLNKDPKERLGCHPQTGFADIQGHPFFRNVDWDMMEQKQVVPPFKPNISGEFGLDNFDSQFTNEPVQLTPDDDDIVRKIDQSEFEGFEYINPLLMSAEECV
Conditions: at 0.1 µM.

Experiment [3] deals with T1, Protein kinase C iota type (Homo sapiens). Conditions: at 1 µM.
Experiment [4] concerns the target Protein kinase C theta type (Homo sapiens) (UniProt Q04759). The note with it: at 0.1 µM.
Experiment [5] shares this target. Conditions: at 1 µM.
Experiment [6] has as its target Protein kinase C beta type (Homo sapiens) (UniProt P05771). The note with it: at 0.1 µM.
The target is the same in experiment [7]. Conditions: at 1 µM.
For experiment [8], the target named is T2, Serine/threonine-protein kinase D1 (Homo sapiens) (UniProt Q15139).
T2 sequence (whole entry): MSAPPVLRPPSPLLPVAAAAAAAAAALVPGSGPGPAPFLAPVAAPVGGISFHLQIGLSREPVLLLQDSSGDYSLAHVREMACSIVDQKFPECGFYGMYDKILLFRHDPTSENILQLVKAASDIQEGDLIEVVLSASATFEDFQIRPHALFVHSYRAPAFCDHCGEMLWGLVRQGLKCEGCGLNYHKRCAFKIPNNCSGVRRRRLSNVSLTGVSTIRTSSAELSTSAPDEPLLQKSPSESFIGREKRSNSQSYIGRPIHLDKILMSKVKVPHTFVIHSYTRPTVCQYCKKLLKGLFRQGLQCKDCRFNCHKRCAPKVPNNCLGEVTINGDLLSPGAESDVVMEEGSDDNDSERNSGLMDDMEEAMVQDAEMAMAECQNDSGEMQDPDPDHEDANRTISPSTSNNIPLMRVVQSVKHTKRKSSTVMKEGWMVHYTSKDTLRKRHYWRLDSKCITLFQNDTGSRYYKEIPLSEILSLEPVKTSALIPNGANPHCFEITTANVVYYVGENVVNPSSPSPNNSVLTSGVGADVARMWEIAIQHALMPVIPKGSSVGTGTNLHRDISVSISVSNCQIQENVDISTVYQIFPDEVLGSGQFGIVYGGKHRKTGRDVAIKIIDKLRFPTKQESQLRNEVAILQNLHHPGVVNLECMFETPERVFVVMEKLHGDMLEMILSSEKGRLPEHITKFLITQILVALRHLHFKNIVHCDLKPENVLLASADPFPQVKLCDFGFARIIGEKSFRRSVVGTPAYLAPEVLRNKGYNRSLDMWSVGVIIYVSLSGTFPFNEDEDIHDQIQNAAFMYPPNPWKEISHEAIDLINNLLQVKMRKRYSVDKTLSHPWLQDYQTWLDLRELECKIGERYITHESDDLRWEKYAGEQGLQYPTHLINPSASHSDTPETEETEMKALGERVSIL
The note with it: at 0.1 µM.

Experiment [9] concerns the target T2, Serine/threonine-protein kinase D1 (Homo sapiens). The note with it: at 1 µM.
Experiment [10] has as its target T3, Serine/threonine-protein kinase D2 (Homo sapiens) (UniProt Q9BZL6).
T3 sequence (whole entry): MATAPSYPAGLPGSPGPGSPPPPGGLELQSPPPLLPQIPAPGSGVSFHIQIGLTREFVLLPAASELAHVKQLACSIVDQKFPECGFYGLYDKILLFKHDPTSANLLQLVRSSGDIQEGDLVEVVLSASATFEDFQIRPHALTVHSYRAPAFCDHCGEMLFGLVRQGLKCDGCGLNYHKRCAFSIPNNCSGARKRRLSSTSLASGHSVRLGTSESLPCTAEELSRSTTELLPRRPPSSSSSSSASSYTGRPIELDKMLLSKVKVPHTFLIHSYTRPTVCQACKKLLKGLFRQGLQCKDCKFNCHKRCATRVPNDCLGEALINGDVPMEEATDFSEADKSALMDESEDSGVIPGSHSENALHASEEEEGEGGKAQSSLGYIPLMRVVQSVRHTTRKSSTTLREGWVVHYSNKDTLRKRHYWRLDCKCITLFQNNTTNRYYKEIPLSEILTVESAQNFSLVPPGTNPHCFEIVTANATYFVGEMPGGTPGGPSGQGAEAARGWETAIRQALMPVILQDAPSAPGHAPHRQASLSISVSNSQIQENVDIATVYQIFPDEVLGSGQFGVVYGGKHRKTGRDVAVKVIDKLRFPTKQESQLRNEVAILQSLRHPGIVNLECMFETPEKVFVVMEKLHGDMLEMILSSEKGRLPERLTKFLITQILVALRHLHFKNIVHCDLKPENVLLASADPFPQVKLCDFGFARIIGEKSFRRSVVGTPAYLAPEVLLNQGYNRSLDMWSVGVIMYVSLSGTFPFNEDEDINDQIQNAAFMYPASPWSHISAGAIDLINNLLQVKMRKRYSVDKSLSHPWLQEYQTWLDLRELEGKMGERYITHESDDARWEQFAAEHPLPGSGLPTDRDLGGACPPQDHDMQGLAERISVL
The note with it: at 0.1 µM.

Experiment [11] concerns the target T3, Serine/threonine-protein kinase D2 (Homo sapiens). Conditions: at 1 µM.
Experiment [12] concerns the target T4, Serine/threonine-protein kinase D3 (Homo sapiens) (UniProt O94806).
T4 sequence (whole entry): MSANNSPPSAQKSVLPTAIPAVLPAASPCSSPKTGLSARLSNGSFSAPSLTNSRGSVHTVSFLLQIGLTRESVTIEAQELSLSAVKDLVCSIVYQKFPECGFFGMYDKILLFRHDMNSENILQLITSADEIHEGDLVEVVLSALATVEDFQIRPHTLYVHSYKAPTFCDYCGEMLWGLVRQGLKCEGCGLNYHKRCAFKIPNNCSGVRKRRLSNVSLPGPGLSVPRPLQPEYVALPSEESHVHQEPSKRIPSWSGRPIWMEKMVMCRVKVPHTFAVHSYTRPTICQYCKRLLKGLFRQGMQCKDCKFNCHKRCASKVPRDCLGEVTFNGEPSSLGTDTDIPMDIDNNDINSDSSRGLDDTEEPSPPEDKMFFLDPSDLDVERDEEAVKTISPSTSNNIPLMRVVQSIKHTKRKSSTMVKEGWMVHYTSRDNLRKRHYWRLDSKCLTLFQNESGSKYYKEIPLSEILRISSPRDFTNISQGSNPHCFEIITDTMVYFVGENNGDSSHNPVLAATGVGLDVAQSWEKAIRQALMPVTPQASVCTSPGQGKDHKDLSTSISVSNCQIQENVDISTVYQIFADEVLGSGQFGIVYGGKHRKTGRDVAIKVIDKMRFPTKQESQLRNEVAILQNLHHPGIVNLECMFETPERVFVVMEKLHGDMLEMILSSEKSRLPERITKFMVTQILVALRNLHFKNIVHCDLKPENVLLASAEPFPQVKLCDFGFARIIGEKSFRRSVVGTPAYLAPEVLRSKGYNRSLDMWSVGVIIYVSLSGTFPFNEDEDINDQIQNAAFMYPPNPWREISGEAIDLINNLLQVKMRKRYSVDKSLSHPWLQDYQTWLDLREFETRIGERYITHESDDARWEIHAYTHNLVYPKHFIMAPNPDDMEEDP
Conditions: at 0.1 µM.

Experiment [13] addresses T4, Serine/threonine-protein kinase D3 (Homo sapiens). Conditions: at 1 µM.
In experiment [14] the target is T5, cGMP-dependent protein kinase 1 (Homo sapiens) (UniProt Q13976).
T5 sequence (whole entry): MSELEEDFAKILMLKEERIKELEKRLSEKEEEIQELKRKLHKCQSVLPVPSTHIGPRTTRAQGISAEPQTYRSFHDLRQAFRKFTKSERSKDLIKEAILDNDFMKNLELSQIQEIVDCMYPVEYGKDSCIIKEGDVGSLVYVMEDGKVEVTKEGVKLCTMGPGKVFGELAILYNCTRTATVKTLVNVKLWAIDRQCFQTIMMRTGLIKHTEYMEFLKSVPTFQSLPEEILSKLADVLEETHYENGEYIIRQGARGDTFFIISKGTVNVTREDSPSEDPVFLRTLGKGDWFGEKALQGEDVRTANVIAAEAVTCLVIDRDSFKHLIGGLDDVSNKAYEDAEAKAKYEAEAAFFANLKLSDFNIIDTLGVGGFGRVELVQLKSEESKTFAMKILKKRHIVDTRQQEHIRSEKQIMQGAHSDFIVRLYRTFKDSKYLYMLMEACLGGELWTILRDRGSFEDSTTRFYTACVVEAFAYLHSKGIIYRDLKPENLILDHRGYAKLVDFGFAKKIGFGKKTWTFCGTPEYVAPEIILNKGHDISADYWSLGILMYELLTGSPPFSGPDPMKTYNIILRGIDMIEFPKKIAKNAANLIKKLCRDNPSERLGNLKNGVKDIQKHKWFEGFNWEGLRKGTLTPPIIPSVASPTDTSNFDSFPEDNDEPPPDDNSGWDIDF
The note with it: at 0.1 µM.

The target of experiment [15] is T5, cGMP-dependent protein kinase 1 (Homo sapiens). The note with it: at 1 µM.
The target in experiment [16] is T6, cGMP-dependent protein kinase 2 (Homo sapiens) (UniProt Q13237).
T6 sequence (whole entry): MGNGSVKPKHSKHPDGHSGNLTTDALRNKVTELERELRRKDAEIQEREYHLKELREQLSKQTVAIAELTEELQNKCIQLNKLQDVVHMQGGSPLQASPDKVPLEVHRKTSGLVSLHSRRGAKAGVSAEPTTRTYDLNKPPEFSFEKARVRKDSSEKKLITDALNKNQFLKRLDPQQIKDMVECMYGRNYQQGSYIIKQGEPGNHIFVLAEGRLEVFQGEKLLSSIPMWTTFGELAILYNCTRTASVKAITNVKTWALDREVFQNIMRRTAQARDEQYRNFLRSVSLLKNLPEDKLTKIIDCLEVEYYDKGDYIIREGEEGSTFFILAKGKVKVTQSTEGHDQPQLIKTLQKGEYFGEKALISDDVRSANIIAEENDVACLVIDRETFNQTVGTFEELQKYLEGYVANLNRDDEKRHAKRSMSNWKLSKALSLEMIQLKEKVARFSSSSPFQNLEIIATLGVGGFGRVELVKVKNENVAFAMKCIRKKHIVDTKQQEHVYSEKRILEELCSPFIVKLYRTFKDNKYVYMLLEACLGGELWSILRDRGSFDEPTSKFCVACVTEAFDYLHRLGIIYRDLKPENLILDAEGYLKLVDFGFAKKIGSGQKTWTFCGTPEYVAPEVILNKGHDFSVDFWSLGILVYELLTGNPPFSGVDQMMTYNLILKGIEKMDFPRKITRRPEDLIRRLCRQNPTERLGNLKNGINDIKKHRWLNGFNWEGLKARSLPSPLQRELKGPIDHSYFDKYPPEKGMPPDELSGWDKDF
Conditions: at 0.1 µM.

Experiment [17] deals with T6, cGMP-dependent protein kinase 2 (Homo sapiens). The note with it: at 1 µM.
The target of experiment [18] is T7, cAMP-dependent protein kinase catalytic subunit PRKX (Homo sapiens) (UniProt P51817).
T7 sequence (whole entry): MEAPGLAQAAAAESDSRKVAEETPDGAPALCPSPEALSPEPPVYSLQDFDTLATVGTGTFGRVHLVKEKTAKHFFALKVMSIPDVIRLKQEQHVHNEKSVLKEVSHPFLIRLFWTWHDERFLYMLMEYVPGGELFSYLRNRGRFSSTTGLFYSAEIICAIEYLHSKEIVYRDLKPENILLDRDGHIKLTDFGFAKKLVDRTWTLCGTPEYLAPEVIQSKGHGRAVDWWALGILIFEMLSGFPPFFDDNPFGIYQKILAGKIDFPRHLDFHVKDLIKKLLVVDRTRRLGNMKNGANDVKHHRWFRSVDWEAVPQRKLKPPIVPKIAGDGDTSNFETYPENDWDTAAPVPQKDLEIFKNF
The note with it: at 0.1 µM.

Experiment [19] concerns the target T7, cAMP-dependent protein kinase catalytic subunit PRKX (Homo sapiens). Conditions: at 1 µM.
Experiment [20] deals with Rho-associated protein kinase 1 (Homo sapiens) (UniProt Q13464). The note with it: at 0.1 µM.
Chain of Rho-associated protein kinase 1 (Homo sapiens) (Q13464 2-1354 limits assumed): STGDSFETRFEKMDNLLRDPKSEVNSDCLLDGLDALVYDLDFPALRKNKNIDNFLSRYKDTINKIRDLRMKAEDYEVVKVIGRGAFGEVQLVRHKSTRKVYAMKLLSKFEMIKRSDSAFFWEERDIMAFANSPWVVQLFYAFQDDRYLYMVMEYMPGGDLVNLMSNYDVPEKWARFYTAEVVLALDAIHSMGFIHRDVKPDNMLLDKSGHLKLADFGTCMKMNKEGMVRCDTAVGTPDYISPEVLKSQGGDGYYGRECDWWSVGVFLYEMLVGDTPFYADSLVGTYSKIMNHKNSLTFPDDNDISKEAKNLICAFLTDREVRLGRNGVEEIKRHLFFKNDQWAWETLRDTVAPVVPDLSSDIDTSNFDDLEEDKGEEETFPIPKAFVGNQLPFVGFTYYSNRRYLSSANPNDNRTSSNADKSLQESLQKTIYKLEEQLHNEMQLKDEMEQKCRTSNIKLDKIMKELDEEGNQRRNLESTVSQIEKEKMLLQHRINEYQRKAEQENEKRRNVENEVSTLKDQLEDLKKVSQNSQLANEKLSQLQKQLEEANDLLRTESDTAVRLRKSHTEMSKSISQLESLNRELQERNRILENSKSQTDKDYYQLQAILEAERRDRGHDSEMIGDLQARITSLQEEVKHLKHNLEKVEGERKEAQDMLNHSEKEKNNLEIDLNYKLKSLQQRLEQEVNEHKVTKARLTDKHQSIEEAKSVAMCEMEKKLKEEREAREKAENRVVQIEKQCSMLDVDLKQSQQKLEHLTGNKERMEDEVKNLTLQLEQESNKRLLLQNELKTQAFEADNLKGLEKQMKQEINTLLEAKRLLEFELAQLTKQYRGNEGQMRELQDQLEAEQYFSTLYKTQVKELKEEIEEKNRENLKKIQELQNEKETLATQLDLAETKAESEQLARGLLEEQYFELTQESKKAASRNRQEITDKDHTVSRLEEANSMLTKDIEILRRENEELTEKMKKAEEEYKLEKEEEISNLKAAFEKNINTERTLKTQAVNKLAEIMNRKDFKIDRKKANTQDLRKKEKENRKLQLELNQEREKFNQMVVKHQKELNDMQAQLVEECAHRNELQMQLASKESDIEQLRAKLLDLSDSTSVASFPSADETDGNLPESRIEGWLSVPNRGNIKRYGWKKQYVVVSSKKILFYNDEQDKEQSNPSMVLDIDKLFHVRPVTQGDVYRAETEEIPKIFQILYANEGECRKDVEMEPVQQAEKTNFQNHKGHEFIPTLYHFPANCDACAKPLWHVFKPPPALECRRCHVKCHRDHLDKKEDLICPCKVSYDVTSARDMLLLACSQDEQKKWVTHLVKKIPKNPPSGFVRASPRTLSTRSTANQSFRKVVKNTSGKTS

Chain of Protein kinase C theta type (Homo sapiens) (Q04759 whole entry, looked up): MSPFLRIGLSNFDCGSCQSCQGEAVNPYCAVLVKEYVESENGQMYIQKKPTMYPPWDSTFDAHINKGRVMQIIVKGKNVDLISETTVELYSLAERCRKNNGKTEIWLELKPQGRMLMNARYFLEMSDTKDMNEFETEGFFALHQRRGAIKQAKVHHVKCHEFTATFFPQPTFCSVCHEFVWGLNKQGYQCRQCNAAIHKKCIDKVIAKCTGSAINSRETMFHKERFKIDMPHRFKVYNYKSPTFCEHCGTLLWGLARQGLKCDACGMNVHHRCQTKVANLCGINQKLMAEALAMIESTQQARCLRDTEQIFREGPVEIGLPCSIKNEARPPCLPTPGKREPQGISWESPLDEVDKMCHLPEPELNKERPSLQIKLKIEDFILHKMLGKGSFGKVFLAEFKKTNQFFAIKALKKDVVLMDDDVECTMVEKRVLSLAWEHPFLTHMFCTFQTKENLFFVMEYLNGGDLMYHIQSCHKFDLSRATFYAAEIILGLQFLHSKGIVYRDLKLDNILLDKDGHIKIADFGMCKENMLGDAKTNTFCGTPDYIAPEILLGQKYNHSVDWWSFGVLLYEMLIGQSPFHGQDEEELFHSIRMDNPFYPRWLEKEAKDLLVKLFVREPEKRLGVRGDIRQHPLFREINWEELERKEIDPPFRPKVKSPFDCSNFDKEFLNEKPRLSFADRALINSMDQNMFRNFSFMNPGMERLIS
Chain of Protein kinase C beta type (Homo sapiens) (P05771 2-671 limits assumed): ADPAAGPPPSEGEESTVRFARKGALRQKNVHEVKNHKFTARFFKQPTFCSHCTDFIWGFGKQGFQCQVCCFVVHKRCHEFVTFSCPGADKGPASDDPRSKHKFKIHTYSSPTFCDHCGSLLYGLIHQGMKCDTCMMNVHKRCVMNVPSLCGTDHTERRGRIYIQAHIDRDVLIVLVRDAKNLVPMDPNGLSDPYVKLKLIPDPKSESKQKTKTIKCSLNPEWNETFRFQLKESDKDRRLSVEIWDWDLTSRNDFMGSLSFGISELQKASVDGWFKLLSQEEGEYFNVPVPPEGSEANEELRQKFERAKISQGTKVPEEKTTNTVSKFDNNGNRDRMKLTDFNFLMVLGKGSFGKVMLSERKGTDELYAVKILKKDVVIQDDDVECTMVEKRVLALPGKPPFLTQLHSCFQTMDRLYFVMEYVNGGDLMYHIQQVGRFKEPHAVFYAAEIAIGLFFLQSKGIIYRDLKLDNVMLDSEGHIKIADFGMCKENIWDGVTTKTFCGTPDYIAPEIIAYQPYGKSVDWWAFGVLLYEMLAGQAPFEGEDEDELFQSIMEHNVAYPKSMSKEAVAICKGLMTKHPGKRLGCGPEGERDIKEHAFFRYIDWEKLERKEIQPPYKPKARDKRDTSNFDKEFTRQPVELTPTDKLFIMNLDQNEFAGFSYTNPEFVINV

Usually inhibition stands for how much of the control response was suppressed. Low readings indicate a weak effect, high ones a strong effect. On to `CN(C)CCOc1ccc(-c2nc(-c3ccncc3)c(-c3ccc4c(c3)CC/C4=N\O)[nH]2)cc1`, for which the inhibition stood at 3.66% in experiment [1]; 3.25% in [2]; 3.37% in [3]; 2.07% in experiment [4]; 2.93% in experiment [5]; 0.36% in experiment [6]. Also, the inhibition in experiment [7] was 3.35%; in [8] it was 3.26%; in experiment [9], 6.18%; in experiment [10], 2.55%; in experiment [11] it was 6.37%; in [12] it was 3.58%. Further, the inhibition was determined as 5.44% in experiment [13]; 2.17% in [14]; 6.12% in experiment [15]; 2.69% in [16]; 12.3% in experiment [17]; 1.16% in experiment [18]. For the same compound, the inhibition turned out to be 1.33% in [19] and 0.51% in experiment [20].
